The values below come from PubChem BioAssay (NCI).

Molecules are shown by their SMILES. This is part of a sample that, as a whole, favours compounds with a hit. Of some 83,000 tested, about 20% had one in any assay.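 For each line, cells grew in 96-well plates with the test compound present at a single concentration for 48 hours.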 Values without a mark were called inactive. Calls of active or inactive are those of the source. Rule for the calls: active = growth percent below 10; inactive = the rest.

Assay in all cases: NCI-60 one-dose screen, 48 h (100 = growth as untreated, 0 = no growth, -100 = all killed)
Common to all, as to conditions: 10 µM unless noted

Assay [1] concerns DU-145 prostate.
Assay [2] deals with K-562 leukemia.
Assay [3] concerns MALME-3M melanoma.
For assay [4], the system named is MDA-MB-231 breast.
Assay [5] concerns RXF 393 renal.
For assay [6], the system named is SF-268 CNS.
In assay [7] the test system is SF-295 CNS.
For assay [8], the system named is SF-539 CNS.
Assay [9] concerns UACC-257 melanoma.
Assay [10] has as its system M14 melanoma.
Assay [11] deals with HCT-15 colon.
For assay [12], the system named is HT29 colon.
Assay [13] has as its system SNB-75 CNS.
In assay [14] the test system is SNB-19 CNS.
The test system of assay [15] is U251 CNS.
Assay [16] deals with PC-3 prostate.
Assay [17] relates to SK-MEL-5 melanoma.
Assay [18] relates to UACC-62 melanoma.
In assay [19] the test system is LOX IMVI melanoma.
The subject of assay [20] is SK-MEL-28 melanoma.

As for `COc1ccc2c(c1)C=CC1(O2)Oc2ccc(OC)cc2C=C1C` (stereo not given), the growth in [1] is 34.1%; in assay [2] it was 8.41% (active); in assay [3], 55.2%; in assay [4], 2.14% (active); in assay [5], -12.3% (active); in assay [6] it was 54.4%. Also, the growth in assay [7] was 7.92% (active); in [8], -11% (active); in assay [9] it was 73%; in assay [10], 3.03% (active); in assay [11], 24.7%; in [12] it was 4.04% (active). The growth in [13] was -8.45% (active); in assay [14], 27.5%; in assay [15], 12.3%; in [16], 29.8%; in assay [17], 24.9%; in assay [18] it was 19.1%. The growth is 22.2% in [19] and 54.2% in assay [20].

With `COc1ccc(-c2cc(-c3ccc(N(C)C)cc3)n3c(n2)nc2ccccc23)cc1`, the growth in [1] was 73.3%; in assay [2], 20.8%; in [3] it was 118%; in assay [4], 75.2%; in assay [5], 86.5%; in assay [6], 76.9%. The growth in [7] was 48.6%; in assay [8] it was 82.6%; in assay [9], 58%; in assay [10] it was 29.1%; in assay [11] it was 50.7%; in [12] it was 54.1%. Also, the growth in assay [13] is 95.2%; in assay [14] it was 67.2%; in [15], 40.5%; in assay [16], 28.1%; in assay [17], 3.05% (active); in assay [18], 48.2%. The growth is 66.3% in assay [19] and 77% in [20].

Consider `Nn1c(=O)n(-c2cccc(C(F)(F)F)c2)c(=O)c2cc(-c3ccc(F)cc3F)ccc21`, for which the growth in [1] was 24.4%; in [2] it was 6.85% (active); in [3], -17.2% (active); in assay [4], -10.2% (active); in [5] it was 3.65% (active); in assay [6] it was 17.8%. Moreover, the growth in assay [7] was -4.06% (active); in assay [8], 19.4%; in [9] it was -8.9% (active); in assay [10] it was 17.1%; in assay [11] it was 10.6%; in assay [12], 60.8%. Besides, the growth in assay [13] was -16.5% (active); in assay [14], 9.55% (active); in [15], 5.07% (active); in assay [16], -3.92% (active); in [17], -51.6% (active); in assay [18], 1.73% (active). The growth is 0.654% (active) in assay [19] and 28% in assay [20].

Turning to `O=C(/C=C/c1ccccc1Cl)Nc1ncc(Cc2cc(Cl)ccc2Cl)s1`, the growth was 30.7% in [1]; 12.9% in assay [2]; 39.7% in assay [3]; 49.4% in assay [4]; 17.2% in assay [5]; 43.9% in assay [6]. Further, the growth in assay [7] is 14.7%; in [8] it was 1.2% (active); in [9] it was 61.5%; in assay [10], 18.2%; in assay [11], 21.7%; in [12] it was -18% (active). Also, the growth in [13] is 1.14% (active); in [14] it was 21%; in assay [15], 16.6%; in assay [16], 39.8%; in assay [17], 25.7%; in [18], 23.2%. The growth in [19] was 35%; in assay [20] it was 55.4%.

As for `CN1CCN(Cc2ccc(/C=N/Nc3ccnc4cc(Cl)ccc34)cc2)CC1`, the growth is 75.1% in assay [1]; 4.76% (active) in assay [2]; 94.5% in assay [3]; 71.5% in assay [4]; 74.6% in assay [5]; 99.8% in assay [6]. For the same compound, the growth in assay [7] was 90%; in assay [8], 64.7%; in assay [9], 111%; in assay [10], 96.9%; in assay [11] it was 38.2%; in assay [12], 42.5%. The growth was 99% in [13]; 98.2% in [14]; 84.6% in [15]; 75.8% in assay [16]; 94.3% in assay [17]; 104% in assay [18]. The values for the growth in assay [19] and in [20] were 15.3% and 98%, respectively.

In the case of `O=C1[C@@H]2Cc3c([nH]c4ccccc34)[C@@H](c3ccc(Cl)cc3)N2C(=O)CN1C1CCN(Cc2c(F)cccc2F)CC1`, the growth in assay [1] is 49.2%; in assay [2] it was 16.8%; in [3] it was 88.8%; in assay [4], 66.4%; in assay [5], 44.4%; in assay [6] it was 39.2%. The growth in assay [7] was 41.4%; in [8], 60.9%; in assay [9] it was 51.1%; in assay [10], 14.4%; in assay [11] it was 24.3%; in assay [12], -10.2% (active). Also, the growth in assay [13] was 25.9%; in assay [14], 47.8%; in assay [15], 38%; in assay [16] it was 13.8%; in assay [17], 48.8%; in assay [18] it was 40.7%. Besides, the growth in assay [19] was 21.3%; in assay [20], 64.8%.

With `Cc1cc(=O)oc2cc(OCCCOc3ccc(/C=C/C(=O)Nc4ccc(Br)cc4)cc3)ccc12`, the growth in assay [1] is 67.1%; in [2], 78.4%; in [3] it was 40.4%; in assay [4], 70.5%; in assay [5] it was 57.8%; in assay [6], 67.8%. Also, the growth in [7] is 95.1%; in assay [8], 87.9%; in assay [9], 91.4%; in assay [10], 84%; in [11], 82.3%; in assay [12] it was 90.8%. Further, the growth in [13] was 115%; in assay [14] it was 86.9%; in assay [15], 97.8%; in [16] it was 81.8%; in assay [17] it was 85%; in assay [18] it was 94.5%. The growth in assay [19] was 67.9%; in [20] it was 86.6%.
